Assay [1] deals with Protein kinase C gamma type (Homo sapiens) (UniProt P05129). The note with it: at 1 µM.
Assay [2] deals with T1, Protein kinase C iota type (Homo sapiens) (UniProt P41743).
T1 sequence (whole entry): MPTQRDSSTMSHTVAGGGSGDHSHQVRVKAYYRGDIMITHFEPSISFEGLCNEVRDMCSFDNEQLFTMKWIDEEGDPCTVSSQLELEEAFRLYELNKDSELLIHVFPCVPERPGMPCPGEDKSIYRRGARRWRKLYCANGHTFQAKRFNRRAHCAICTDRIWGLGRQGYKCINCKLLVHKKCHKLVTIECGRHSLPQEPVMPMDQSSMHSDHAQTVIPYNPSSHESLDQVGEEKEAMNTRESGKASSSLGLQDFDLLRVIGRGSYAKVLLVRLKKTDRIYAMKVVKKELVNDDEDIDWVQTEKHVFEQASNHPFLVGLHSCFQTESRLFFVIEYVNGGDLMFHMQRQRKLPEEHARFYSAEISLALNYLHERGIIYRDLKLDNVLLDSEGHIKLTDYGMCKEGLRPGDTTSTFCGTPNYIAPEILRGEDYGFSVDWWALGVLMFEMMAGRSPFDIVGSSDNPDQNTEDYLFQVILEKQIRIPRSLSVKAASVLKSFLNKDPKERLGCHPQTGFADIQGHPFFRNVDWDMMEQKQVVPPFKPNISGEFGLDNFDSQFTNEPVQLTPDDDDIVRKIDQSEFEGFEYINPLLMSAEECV
The conditions noted are these: at 0.1 µM.

The target of assay [3] is T1, Protein kinase C iota type (Homo sapiens). The conditions noted are these: at 1 µM.
For assay [4], the target named is Protein kinase C theta type (Homo sapiens) (UniProt Q04759). The conditions noted are these: at 0.1 µM.
Protein kinase C theta type (Homo sapiens), sequence (Q04759 whole entry, looked up): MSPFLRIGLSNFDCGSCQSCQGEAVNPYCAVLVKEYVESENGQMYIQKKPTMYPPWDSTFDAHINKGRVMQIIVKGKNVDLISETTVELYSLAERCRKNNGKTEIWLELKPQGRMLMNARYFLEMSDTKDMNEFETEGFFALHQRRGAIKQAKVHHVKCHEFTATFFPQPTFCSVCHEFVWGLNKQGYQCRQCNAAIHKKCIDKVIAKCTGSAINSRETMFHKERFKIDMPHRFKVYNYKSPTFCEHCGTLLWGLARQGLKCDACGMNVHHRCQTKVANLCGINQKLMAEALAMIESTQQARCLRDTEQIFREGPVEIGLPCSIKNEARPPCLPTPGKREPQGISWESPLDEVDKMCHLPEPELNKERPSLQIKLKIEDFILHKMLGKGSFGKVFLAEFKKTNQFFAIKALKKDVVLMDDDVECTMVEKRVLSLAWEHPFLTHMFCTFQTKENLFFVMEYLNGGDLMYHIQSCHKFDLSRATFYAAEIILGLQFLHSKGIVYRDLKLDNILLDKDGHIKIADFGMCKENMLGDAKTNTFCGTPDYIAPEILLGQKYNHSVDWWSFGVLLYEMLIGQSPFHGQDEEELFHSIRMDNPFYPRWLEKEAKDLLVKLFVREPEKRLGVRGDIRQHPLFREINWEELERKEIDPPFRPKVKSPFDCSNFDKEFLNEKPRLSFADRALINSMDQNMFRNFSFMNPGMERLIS
For assay [5] the target is unchanged. The note with it: at 1 µM.
Assay [6] concerns the target Protein kinase C beta type (Homo sapiens) (UniProt P05771). The conditions noted are these: at 0.1 µM.
Assay [7] has the same target. The conditions noted are these: at 1 µM.
In assay [8] the target is T2, Serine/threonine-protein kinase D1 (Homo sapiens) (UniProt Q15139).
T2 sequence (whole entry): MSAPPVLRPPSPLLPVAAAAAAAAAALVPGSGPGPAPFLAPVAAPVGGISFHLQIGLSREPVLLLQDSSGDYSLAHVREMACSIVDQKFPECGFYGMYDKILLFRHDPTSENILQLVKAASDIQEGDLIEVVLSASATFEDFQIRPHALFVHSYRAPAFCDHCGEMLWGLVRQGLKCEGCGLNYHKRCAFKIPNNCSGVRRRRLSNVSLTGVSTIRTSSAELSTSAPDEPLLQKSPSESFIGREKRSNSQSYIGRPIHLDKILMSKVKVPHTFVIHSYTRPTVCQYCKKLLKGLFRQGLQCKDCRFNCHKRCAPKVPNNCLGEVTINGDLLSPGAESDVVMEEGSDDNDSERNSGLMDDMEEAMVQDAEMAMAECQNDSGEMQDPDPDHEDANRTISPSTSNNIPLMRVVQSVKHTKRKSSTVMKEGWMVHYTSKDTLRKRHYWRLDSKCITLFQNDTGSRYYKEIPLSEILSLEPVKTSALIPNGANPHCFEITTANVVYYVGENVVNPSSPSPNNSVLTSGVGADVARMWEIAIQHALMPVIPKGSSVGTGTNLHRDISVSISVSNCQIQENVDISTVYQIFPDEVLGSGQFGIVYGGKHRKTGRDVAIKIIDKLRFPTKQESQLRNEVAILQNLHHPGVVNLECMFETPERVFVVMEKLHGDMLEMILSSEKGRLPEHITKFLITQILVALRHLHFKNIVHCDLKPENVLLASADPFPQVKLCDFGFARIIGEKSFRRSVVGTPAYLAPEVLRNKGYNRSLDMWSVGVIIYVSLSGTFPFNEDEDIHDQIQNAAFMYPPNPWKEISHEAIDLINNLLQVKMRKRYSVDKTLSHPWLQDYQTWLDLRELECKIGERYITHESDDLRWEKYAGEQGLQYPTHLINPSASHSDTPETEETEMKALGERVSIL
The conditions noted are these: at 0.1 µM.

The target of assay [9] is T2, Serine/threonine-protein kinase D1 (Homo sapiens). The note with it: at 1 µM.
Assay [10] addresses T3, Serine/threonine-protein kinase D2 (Homo sapiens) (UniProt Q9BZL6).
T3 sequence (whole entry): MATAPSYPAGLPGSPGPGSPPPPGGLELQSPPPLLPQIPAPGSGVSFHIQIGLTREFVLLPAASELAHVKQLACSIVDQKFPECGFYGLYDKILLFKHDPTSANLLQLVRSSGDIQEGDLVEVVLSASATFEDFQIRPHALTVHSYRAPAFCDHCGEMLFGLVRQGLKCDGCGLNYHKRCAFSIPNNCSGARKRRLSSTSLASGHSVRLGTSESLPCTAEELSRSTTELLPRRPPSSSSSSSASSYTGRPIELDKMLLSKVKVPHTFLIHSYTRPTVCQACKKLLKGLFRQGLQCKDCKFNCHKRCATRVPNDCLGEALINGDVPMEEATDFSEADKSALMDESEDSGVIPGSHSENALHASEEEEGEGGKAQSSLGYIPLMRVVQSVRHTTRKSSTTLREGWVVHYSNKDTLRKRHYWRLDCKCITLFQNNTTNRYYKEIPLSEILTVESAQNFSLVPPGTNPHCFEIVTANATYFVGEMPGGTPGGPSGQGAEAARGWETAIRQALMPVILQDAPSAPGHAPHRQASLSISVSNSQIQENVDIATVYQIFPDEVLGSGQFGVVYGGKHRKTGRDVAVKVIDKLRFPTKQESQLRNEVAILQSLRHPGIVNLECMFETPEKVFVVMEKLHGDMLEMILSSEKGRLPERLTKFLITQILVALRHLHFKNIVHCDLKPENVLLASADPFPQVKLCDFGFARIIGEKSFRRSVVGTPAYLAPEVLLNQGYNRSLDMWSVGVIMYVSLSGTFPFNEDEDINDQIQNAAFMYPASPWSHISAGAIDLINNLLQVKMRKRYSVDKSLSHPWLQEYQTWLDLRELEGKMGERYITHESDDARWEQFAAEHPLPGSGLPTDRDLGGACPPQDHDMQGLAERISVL
The conditions noted are these: at 0.1 µM.

Assay [11] has as its target T3, Serine/threonine-protein kinase D2 (Homo sapiens). The conditions noted are these: at 1 µM.
In assay [12] the target is T4, Serine/threonine-protein kinase D3 (Homo sapiens) (UniProt O94806).
T4 sequence (whole entry): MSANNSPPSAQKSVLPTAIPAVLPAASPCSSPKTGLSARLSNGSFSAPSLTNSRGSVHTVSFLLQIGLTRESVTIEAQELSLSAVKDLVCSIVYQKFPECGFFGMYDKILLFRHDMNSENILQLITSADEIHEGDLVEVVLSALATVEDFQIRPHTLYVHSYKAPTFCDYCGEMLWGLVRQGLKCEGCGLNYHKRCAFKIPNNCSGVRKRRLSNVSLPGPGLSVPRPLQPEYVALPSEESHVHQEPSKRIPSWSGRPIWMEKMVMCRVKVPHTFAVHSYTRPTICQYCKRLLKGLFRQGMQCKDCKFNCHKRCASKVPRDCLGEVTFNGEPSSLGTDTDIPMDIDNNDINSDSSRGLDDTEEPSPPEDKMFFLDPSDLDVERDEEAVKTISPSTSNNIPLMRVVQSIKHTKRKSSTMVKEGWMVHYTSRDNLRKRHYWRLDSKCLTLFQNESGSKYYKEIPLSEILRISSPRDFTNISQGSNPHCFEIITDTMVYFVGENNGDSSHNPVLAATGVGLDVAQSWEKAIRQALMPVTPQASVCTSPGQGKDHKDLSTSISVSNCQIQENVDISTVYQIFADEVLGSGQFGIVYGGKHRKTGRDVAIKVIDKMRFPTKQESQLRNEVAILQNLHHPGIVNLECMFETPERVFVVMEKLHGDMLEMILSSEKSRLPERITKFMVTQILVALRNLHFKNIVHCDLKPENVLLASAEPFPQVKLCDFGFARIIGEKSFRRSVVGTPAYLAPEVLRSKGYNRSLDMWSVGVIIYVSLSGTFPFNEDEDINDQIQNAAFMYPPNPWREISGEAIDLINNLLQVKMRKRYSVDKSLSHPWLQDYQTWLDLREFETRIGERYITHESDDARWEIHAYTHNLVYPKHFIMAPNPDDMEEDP
The note with it: at 0.1 µM.

Assay [13] deals with T4, Serine/threonine-protein kinase D3 (Homo sapiens). The conditions noted are these: at 1 µM.
Assay [14] addresses T5, cGMP-dependent protein kinase 1 (Homo sapiens) (UniProt Q13976).
T5 sequence (whole entry): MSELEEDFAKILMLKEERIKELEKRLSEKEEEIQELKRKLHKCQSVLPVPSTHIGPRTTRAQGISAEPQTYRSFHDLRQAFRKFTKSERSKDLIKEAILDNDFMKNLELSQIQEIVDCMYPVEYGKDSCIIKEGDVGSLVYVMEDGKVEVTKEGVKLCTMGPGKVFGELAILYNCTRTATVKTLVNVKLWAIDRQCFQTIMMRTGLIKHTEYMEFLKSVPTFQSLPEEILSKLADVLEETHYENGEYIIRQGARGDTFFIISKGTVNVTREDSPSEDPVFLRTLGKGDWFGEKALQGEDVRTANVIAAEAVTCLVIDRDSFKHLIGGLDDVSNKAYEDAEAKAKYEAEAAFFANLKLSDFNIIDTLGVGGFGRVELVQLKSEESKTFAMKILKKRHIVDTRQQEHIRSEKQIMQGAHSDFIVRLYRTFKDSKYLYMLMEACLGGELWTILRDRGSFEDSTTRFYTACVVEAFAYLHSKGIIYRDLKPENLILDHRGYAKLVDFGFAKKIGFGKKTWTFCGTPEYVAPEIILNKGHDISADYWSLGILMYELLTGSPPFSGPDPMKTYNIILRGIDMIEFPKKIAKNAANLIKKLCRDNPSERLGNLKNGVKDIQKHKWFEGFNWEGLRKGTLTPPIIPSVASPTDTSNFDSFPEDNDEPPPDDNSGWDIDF
The conditions noted are these: at 0.1 µM.

Assay [15] has as its target T5, cGMP-dependent protein kinase 1 (Homo sapiens). The conditions noted are these: at 1 µM.
The target of assay [16] is T6, cGMP-dependent protein kinase 2 (Homo sapiens) (UniProt Q13237).
T6 sequence (whole entry): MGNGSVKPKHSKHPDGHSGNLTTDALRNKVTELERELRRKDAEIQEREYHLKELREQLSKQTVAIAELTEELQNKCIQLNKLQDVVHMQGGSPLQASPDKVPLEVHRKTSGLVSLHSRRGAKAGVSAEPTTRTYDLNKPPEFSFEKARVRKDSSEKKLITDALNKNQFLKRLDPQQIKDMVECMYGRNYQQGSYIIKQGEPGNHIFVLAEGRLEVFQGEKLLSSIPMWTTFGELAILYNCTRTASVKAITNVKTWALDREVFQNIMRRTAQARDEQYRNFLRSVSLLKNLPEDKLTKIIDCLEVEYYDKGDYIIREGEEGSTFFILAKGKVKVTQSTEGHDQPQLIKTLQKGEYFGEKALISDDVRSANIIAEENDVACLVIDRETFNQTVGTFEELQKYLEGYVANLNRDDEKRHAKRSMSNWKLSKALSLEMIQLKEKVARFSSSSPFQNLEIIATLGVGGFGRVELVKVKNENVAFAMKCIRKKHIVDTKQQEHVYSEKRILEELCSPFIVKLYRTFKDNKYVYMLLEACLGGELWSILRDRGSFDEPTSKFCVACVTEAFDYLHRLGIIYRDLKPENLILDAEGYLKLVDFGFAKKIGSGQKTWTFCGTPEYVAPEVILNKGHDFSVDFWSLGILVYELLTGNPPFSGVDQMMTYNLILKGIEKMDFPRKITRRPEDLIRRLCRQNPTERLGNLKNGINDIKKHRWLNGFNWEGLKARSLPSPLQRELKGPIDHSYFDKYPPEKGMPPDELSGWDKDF
The note with it: at 0.1 µM.

Assay [17] deals with T6, cGMP-dependent protein kinase 2 (Homo sapiens). The conditions noted are these: at 1 µM.
For assay [18], the target named is T7, cAMP-dependent protein kinase catalytic subunit PRKX (Homo sapiens) (UniProt P51817).
T7 sequence (whole entry): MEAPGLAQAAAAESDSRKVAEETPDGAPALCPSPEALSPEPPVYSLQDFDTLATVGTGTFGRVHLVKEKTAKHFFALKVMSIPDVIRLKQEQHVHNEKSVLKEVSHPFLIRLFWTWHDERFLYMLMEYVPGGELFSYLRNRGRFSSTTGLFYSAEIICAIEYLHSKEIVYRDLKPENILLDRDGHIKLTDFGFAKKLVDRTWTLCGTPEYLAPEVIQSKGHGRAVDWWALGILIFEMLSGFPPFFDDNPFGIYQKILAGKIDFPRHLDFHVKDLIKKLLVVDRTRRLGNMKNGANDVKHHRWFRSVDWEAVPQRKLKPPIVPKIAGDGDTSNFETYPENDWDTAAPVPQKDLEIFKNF
The note with it: at 0.1 µM.

For assay [19], the target named is T7, cAMP-dependent protein kinase catalytic subunit PRKX (Homo sapiens). The note with it: at 1 µM.
The target in assay [20] is Rho-associated protein kinase 1 (Homo sapiens) (UniProt Q13464). The conditions noted are these: at 0.1 µM.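 Further: values are mean percent inhibition of ROCK1.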
Rho-associated protein kinase 1 (Homo sapiens), sequence (Q13464 2-1354 limits assumed): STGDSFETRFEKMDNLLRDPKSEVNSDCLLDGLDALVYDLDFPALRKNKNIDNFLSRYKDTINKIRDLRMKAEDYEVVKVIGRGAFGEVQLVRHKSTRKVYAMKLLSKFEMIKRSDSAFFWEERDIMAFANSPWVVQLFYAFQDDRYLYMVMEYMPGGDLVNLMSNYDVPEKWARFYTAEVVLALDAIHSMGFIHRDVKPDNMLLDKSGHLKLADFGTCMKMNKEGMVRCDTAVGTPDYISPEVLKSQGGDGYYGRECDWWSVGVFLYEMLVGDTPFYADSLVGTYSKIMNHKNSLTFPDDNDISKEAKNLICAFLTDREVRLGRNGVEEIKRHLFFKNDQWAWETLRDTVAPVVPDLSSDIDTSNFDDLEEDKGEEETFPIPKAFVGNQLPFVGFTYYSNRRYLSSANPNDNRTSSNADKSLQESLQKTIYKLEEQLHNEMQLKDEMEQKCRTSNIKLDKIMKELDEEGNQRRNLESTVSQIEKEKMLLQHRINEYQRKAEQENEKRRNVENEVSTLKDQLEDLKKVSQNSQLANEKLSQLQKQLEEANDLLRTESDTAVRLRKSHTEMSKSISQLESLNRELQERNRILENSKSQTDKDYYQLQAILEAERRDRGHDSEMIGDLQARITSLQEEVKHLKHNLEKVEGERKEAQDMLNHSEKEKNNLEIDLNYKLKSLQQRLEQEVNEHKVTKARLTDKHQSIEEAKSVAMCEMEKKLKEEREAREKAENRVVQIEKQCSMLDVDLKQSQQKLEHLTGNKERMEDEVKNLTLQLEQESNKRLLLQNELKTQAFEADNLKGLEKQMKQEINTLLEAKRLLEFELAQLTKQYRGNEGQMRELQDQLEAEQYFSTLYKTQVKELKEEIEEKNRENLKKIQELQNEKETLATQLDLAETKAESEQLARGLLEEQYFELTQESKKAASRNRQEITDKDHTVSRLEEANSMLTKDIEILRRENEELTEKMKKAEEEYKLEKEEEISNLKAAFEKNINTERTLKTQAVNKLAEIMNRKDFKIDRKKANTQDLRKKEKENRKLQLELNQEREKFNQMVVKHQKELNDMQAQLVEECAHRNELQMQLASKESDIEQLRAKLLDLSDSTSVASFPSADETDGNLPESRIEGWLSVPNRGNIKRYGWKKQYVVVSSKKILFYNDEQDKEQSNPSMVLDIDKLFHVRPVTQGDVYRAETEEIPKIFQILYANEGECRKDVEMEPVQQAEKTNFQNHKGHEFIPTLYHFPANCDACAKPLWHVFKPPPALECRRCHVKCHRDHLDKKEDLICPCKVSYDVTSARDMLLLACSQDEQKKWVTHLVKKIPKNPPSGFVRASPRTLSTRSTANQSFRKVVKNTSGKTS

Protein kinase C beta type (Homo sapiens), sequence (P05771 2-671 limits assumed): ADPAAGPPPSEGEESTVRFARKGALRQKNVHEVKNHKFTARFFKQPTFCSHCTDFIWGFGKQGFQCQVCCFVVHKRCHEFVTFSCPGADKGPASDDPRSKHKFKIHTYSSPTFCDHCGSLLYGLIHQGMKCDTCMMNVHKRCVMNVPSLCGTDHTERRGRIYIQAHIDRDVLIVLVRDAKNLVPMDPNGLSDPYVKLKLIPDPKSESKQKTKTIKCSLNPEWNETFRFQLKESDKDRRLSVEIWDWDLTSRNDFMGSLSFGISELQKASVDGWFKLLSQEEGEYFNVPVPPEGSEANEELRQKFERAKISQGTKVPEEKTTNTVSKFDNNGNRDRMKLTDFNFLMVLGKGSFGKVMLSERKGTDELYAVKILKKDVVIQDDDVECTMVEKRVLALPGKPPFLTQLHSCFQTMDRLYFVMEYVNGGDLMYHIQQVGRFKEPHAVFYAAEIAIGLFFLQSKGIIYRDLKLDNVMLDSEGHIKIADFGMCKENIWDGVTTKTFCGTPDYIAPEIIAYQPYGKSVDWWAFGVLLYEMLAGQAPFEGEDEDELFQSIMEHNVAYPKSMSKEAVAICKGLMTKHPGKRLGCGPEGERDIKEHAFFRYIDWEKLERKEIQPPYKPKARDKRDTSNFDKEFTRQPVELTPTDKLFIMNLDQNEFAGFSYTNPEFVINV

One may read the inhibition as the drop in the measured response relative to a control, in per cent. For `Fc1ccc(-c2ncn(C3CCNCC3)c2-c2ccnc(Oc3ccc(F)c(F)c3)n2)cc1`, the inhibition in assay [1] was 4.25%; in [2] it was 1.82%; in assay [3], 1.79%; in assay [4], 2.61%; in [5] it was 2.43%; in [6] it was 0.97%. The inhibition was 3.85% in assay [7]; 2% in [8]; 7.05% in [9]; 1.25% in assay [10]; 3.98% in assay [11]; 1.09% in assay [12]. Also, the inhibition in [13] came out at 5.58%; in assay [14] it was 2.42%; in [15] it was 0.89%; in [16], 0.9%; in assay [17], 4.44%; in assay [18] it was 1.98%. Further, the values for the inhibition in assay [19] and in assay [20] were 2.55% and 1.38%, respectively.

For `COc1cc(Nc2ncc3c(C)nc(-c4cccc(C(F)(F)F)c4)n3n2)cc(OC)c1OC`, the inhibition in assay [1] turned out to be 7.63%; in assay [2] it was 0.74%; in assay [3] it was 0.54%; in [4] it was 1.87%; in assay [5], 5.29%; in [6], 1.35%. The inhibition amounted to 2.31% in assay [7]; 1.48% in [8]; 2.12% in assay [9]; 1.81% in assay [10]; 4.32% in assay [11]; 2.48% in assay [12]. Also, the inhibition is 2.79% in assay [13]; 0.96% in [14]; 5.81% in [15]; 4.61% in assay [16]; 6.16% in assay [17]; 3% in [18]. For the same compound, the inhibition was 7.31% in assay [19] and -0.86% in [20].

The values are drawn from ChEMBL document CHEMBL1961873, “Compounds: GSK PKIS; Assays: Nanosyn kinase panel” (2012).
